In the library only some 2% were active in any assay of this set; here they are far more common.
Exocytosis inh: LAMP-1 surface exposure blockers, TALL-104 cells – cell-based, flow cytometry, MLPCN library, primary screen. AID 651702, 2012. inhibition, % at 10 µM. TALL-104 LAMP-1 surface exposure; cells stimulated with thapsigargin and PMA. actives 0.66% (n = 360,000);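 active = inhibition above about 55%, limit read from the data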
TLR4 MyD88 comp: inhibitors of TLR4-MyD88 association in cells, primary screen, cell-based, HeLa CL3-4, BLA complementation, FRET ratio | Toll-like receptor 4 (Homo sapiens) + Myeloid differentiation primary response protein … | HeLa CL3-4 TLR4/MyD88 BLA complementation | inhibition, % at 8.4 µM | actives 0.18% (n = 200,000) | AID 861, 2007; in the data active = inhibition above about 25%
TLR9-MyD88 block: inhibitors of TLR9-MyD88 association in cells, primary screen, cell-based, CHO, BLA complementation, fluorescence; Toll-like receptor 9 (Homo sapiens) + Myeloid differentiation primary response protein …; CCF4 FRET ratio; inhibition, % at 4.98 µM; actives 0.21% (n = 340,000);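 active = inhibition above the mean over all tested compounds plus 3 SD, cut at about 21% in these data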
Beta2AR agonist: beta2AR agonists driving receptor internalization, primary screen, cell-based, FAP fluorogen, flow cytometry; actives 0.43% (n = 340,000); AID 504454, 2011; response, % (no concentration beside the values); Beta-2 adrenergic receptor (Homo sapiens), P07550; Am2.2-beta2AR cells;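 active = response above a set limit, near 3 SD of response in nonfluorescent compounds, cut at about 42% in these data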
Target sequence (P07550 whole entry, looked up): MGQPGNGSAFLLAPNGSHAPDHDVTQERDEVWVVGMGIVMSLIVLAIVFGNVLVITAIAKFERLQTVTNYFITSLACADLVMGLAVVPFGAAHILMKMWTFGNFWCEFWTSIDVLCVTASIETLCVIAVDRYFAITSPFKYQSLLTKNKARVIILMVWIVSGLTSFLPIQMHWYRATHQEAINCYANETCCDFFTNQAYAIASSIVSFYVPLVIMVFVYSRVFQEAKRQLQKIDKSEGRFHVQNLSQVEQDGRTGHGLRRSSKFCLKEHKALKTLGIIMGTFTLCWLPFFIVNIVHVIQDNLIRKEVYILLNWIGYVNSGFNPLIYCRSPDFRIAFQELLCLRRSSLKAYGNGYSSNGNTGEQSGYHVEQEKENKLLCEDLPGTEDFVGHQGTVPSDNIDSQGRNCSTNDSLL
ABHD5-PLIN5 inh: ABHD5-PLIN5 interaction inhibitors, primary screen, cell lysate, split luciferase complementation, luminescence; Perilipin-5 (Homo sapiens) + 1-acylglycerol-3-phosphate O-acyltransferase ABHD5 (Homo …; Split G. princeps luciferase complementation, 4 h; inhibition, % at 4 µM; actives 0.78% (n = 360,000); AID 602281, 2012;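 active = inhibition above the mean inhibition across every tested compound plus 3 SD, cut at about 22% in these data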
NOD2-RIPK2 inh: NOD2-RIPK2 binding disruptors in cells, primary screen, fluorescence, CHO cells, BLA complementation; Receptor-interacting serine/threonine-protein kinase 2 (Homo sapiens), O43353; CCF4 ratio; inhibition, % at 4.98 µM; actives 0.38% (n = 360,000); in the data active = inhibition above about 21%
Exocytosis CP01: inhibitors of lytic granule exocytosis, confirmation, TALL-104 cells, flow cytometry, Cherry Pick01. shares compounds with Exocytosis inh. LAMP-1 externalization; stimulated with PMA plus thapsigargin. inhibition, % at 10 µM. actives 11% (n = 1,500). AID 651954, 2012; in the data active = inhibition above about 60%
Hits are given with their value; . = inactive; ? = inconclusive; / = not tested or not shown; ! = not confirmed by another sample.

SMILES | Exocytosis inh | TLR4 MyD88 comp | TLR9-MyD88 block | Beta2AR agonist | ABHD5-PLIN5 inh | NOD2-RIPK2 inh | Exocytosis CP01
CCOc1ccc(C(=O)Cc2ccccc2)cc1 | . | / | . | . | . | . | /
COc1cc(O)c(C(CC(=O)N2CCCC(C)C2)c2cc(OC)c(OC)c(OC)c2)c(OC)c1 (configuration not stated) | 58.2 | / | . | . | . | . | .
COc1ccc(-n2ccnc2CN2CCCC(CO)(Cc3cccc(OC)c3)C2)cc1 (configuration not stated) | 59.8 | . | . | . | . | . | .
N#Cc1cccc(OC(=O)C2CCN(C(=O)c3ccc(F)cc3)CC2)c1 | . | / | . | / | . | . | /
O=C(CN1CCN(Cc2cccc3ccccc23)CC1)NCCc1ccccc1 | 78 | / | . | . | . | . | .
Cc1ccc(C)c(CN2CCC(CNC(=O)Nc3ccc(Cl)cc3)CC2)c1 | 66 | / | . | . | . | . | .
Fc1cccc(NC(=S)N2CCc3ccccc32)c1 | 64 | / | . | . | . | . | .
COC(=O)C1=NN(c2ccc(C)cc2)C2C(=O)N(c3ccccc3OC)C(=O)C12 (configuration not stated) | . | / | . | . | . | . | /
OCc1cccc(-c2csc(C(O)(c3ccccc3)C(F)(F)F)n2)c1 (configuration not stated) | . | / | / | / | . | . | /
Cc1cc(Br)cn2c(Cc3ccsc3)c(-c3ccco3)nc12 | 59.5 | / | / | / | . | . | .
CCCNC(=O)C1(C)CCCN(C(=O)/C=C/c2ccccc2)C1 (configuration not stated) | . | / | / | / | . | . | /
CCCCc1ccc(NC(=O)CSc2nc(=O)n(CCN(CC)CC)c3c2CCC3)cc1 | 84 | / | . | . | . | . | .
O=C(NCc1ccccc1)C1(c2ccccc2)CCN(S(=O)(=O)c2ccccc2)CC1 | 62.7 | . | . | . | . | . | .
CC(=O)Nc1sc(N/N=C\c2ccc(O)cc2)nc1-c1cccs1 | . | / | . | . | . | . | /
CC(C)CN(C(=O)CN(C)CC(=O)Nc1ccccc1C#N)c1c(N)n(CC(C)C)c(=O)[nH]c1=O | . | / | . | . | . | . | /
O=C(/C=C/Sc1ccc(C(F)(F)F)cn1)c1ccccc1 | 64 | / | . | . | . | . | .
O=C1C=C(OCCF)CC(c2ccccc2C(F)(F)F)O1 (configuration not stated) | . | / | / | / | . | . | /
CCCOc1ccc(/C=C/c2[nH]c(=O)[nH]c(=O)c2[N+](=O)[O-])cc1OCC | . | / | . | . | . | . | /
O=C(Cc1cccs1)Nc1cccc(-c2nc3cc4ccccc4cc3[nH]2)c1 | 66 | . | . | . | . | . | .
O=C(CNC1CCCCC1)Nc1ccc(S(=O)(=O)N2CCCCC2)cc1 | 78 | / | . | . | . | . | .
Cc1c(C(=O)NC2CC(C)(C)NC(C)(C)C2)oc2c(Cl)cccc12 | . | / | . | / | . | . | /
O=C(Nc1ccc2nc(-c3cccs3)c(-c3cccs3)nc2c1)NC1CC1 | 99 | . | . | . | . | . | 103
O=C(NCCc1ccccc1)C1Cc2c(-c3ccc4c(c3)OCO4)ccnc2O1 (configuration not stated) | . | / | / | / | . | . | /
COc1cc2c3nnc(-c4ccccc4)c-3cn(Cc3ccc(F)cc3)c2cc1OC | . | . | . | . | . | . | /
COC(=O)CCCn1cc(CN2CC(N3CCN(C4CCN(C)CC4)CC3)CS2(=O)=O)nn1 (configuration not stated) | . | / | / | / | . | . | /
SMILES | Exocytosis inh | TLR4 MyD88 comp | TLR9-MyD88 block | Beta2AR agonist | ABHD5-PLIN5 inh | NOD2-RIPK2 inh | Exocytosis CP01
CCc1nc2ccc(C(=O)Nc3cccc(NS(C)(=O)=O)c3)cn2c1N(CC)CCOC | . | / | / | / | . | . | /
O=C(/C=C/c1ccc(O)c(O)c1)c1ccccc1O | . | / | . | . | . | . | /
CCN1CCN(Cc2ccc(NC(=O)c3ccc(C)c(NC(=O)C[C@@H]4NC(=O)[C@H](Cc5ccccc5)NC4=O)c3)cc2C(F)(F)F)CC1 | 76! | / | . | . | . | . | .
O=C(Nc1cccc(O)c1)c1cccc(S(=O)(=O)N2CCCCCC2)c1 | 59 | / | . | . | . | . | .
N=c1c2c(-c3ccccc3)c(-c3ccccc3)n(Cc3ccco3)c2ncn1Cc1ccco1 | 91 | . | . | . | . | . | .
COc1cc(CN2CCN(C(c3ccccc3)c3ccccc3)CC2)cc(OC)c1OC | 64.3 | / | . | . | . | . | .
COc1ccc(-c2ccc(CCC(=O)O)n2-c2ccccc2OC)cc1 | 67.0 | / | . | . | . | . | .
O=C(NCc1ccccc1)C(C1CC1)n1c(Cc2cc(F)cc(F)c2)nc2ccccc21 (configuration not stated) | . | / | / | / | . | . | /
O=C(Nc1nc2ccc(SC(F)F)cc2s1)c1ccc(NS(=O)(=O)c2ccc(F)c(F)c2)cc1 | 76 | . | . | . | . | . | 104
COc1ccc(CCNCC(C)c2ccccc2)cc1 (configuration not stated) | . | / | . | . | . | . | /
O=S(=O)(Nc1cccc(S(=O)(=O)N2CCCCCC2)c1)c1ccccc1 | 74 | . | . | . | . | . | .
CN(C(=O)c1ccc(NC(=O)C2CCCN(C(=O)OC(C)(C)C)C2)cc1)C1CC1 (configuration not stated) | . | / | . | . | . | . | /
CCc1ccc(NC(=O)CSc2ccc(-c3ccccn3)nn2)cc1 | . | / | . | . | . | . | /
CCc1nc2c(OCc3ccc(Cl)cc3)cccn2c1N(C)C(=O)c1ccncc1 | . | / | / | / | . | . | /
COCCNc1nc(Nc2ccc(C)cc2C)c2sccc2n1 | ? | / | / | / | . | . | /
CC1CN(C(=O)COC(=O)c2cc(=O)[nH]c3ccccc23)CC(C)O1 (configuration not stated) | . | / | . | / | . | . | /
CCCCCCSc1ccc(-c2nc3ccccn3c2NCCCC)cc1 | 70 | / | . | . | . | . | .
CCCCCCCCN1C(=O)[C@H](CC(=O)NCc2cccc(C(F)(F)F)c2)C[C@@]2(C(=O)OC)CCCCC=C12 | . | / | / | / | . | . | /

Screening results from PubChem BioAssay.
